From PubChem BioAssay (NCI) come the findings set out here.

Common to all, as to assay: NCI-60 one-dose screen, 48 h (100 = growth as untreated, 0 = no growth, -100 = all killed)
Common to all, as to settings: 10 µM unless noted

Assay [1] deals with DU-145 prostate.
Assay [2] concerns K-562 leukemia.
Assay [3] deals with MALME-3M melanoma.
Assay [4] concerns MDA-MB-231 breast.
Assay [5] has as its system RXF 393 renal.
Assay [6] concerns SF-268 CNS.
The subject of assay [7] is SF-295 CNS.
Assay [8] deals with SF-539 CNS.
Assay [9] relates to UACC-257 melanoma.
In assay [10] the test system is M14 melanoma.
For assay [11], the system named is HCT-15 colon.
Assay [12] deals with HT29 colon.
Assay [13] deals with SNB-75 CNS.
Assay [14] deals with SNB-19 CNS.
Assay [15] has as its system U251 CNS.
Assay [16] deals with PC-3 prostate.
Assay [17] deals with SK-MEL-5 melanoma.
The test system of assay [18] is UACC-62 melanoma.
Assay [19] relates to LOX IMVI melanoma.
The subject of assay [20] is SK-MEL-28 melanoma.

Each structure is given as a SMILES string. About 83,000 compounds went through this panel and 20% of them were active in at least one assay; those are over-represented in the sample as a whole.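 Interpretation: 100, growth as untreated; towards 0, rising growth inhibition; 0, no net growth; 0 to -100, cell death. Compounds scoring below 10 were considered active.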 Values without a mark were called inactive. Calls of active or inactive are those of the source.

As for `COc1ccc(-c2ccc(-c3ccc(C(=N)N)cc3)s2)cc1Cl`, the growth in assay [1] is -87.5% (active); in assay [2] it was -36.8% (active); in assay [3], 57.5%; in assay [4] it was -60.7% (active); in assay [5], 60.7%; in assay [6], 20%. Also, the growth in [7] was -37.5% (active); in assay [8], -59% (active); in assay [9] it was 88.1%; in assay [10] it was 38.6%; in assay [11] it was -70.3% (active); in assay [12], 0.572% (active). In addition, the growth in [13] was 100%; in assay [14] it was 24%; in assay [15] it was -62.4% (active); in [16], -25% (active); in assay [17], 87.7%; in assay [18], 88.3%. Further, the growth in assay [19] was -76.7% (active); in assay [20], 102%.

On to `COc1ccc(/C=N\Nc2nc(SCCC(C)C)nc(-c3ccc(OC)cc3)c2C#N)cc1`, for which the growth is 72.8% in assay [1]; 82% in [2]; 64.6% in assay [3]; 77.6% in assay [4]; 80.5% in assay [5]; 78.9% in assay [6]. In addition, the growth was 17.4% in assay [7]; 24.6% in [8]; 91.6% in assay [9]; 87.6% in assay [10]; 74.6% in [11]; 55% in assay [12]. In addition, the growth in assay [13] is -19.4% (active); in assay [14], 69.5%; in assay [15], 7.04% (active); in [16], 72.3%; in assay [17], 94.3%; in assay [18], 79.1%. Moreover, the growth in [19] is 66%; in [20], 104%.

Consider `S=c1sc2c(Cl)nc(-c3cccnc3)nc2n1-c1ccccc1`, for which the growth in assay [1] was 27.4%; in assay [2], 0.869% (active); in assay [3], 65.8%; in assay [4], -11.7% (active); in assay [5] it was -42.1% (active); in assay [6], 14.6%. For the same molecule, the growth in assay [7] was 96.1%; in [8], 6.15% (active); in assay [9] it was 50%; in assay [10], 33%; in assay [11], -32.6% (active); in assay [12], -53.8% (active). Further, the growth is 57.1% in [13]; 25.2% in assay [14]; 7.95% (active) in assay [15]; 1.75% (active) in assay [16]; 76.3% in [17]; -10.2% (active) in assay [18]. Moreover, the figures for the growth in [19] and in assay [20] were -52% (active) and -58.2% (active), respectively.

As to `COc1ccc(/C=C/C(=O)c2cc3c(N)c(C(=O)Nc4cccc5ccccc45)sc3nc2C)cc1`, the growth was 84.5% in assay [1]; 28.8% in [2]; 64.7% in assay [3]; 93% in [4]; 63.4% in assay [5]; 74.5% in [6]. In addition, the growth in assay [7] is 54.4%; in assay [8], 76.9%; in assay [9], 65.2%; in assay [10] it was 60%; in assay [11], 44.1%; in [12], 70.2%. In addition, the growth in assay [13] was 53.6%; in assay [14], 56.3%; in assay [15], 45.3%; in assay [16] it was 75.6%; in assay [17], 68.9%; in [18], 21.3%. Further, the values for the growth in assay [19] and in assay [20] were 60.1% and 64.9%, respectively.

As for `COc1cc2c(c(OC)c1OC)CCC(c1cccc(C(=O)Nc3ccc(C#N)cc3)c1)O2` (stereo not given), the growth is 66.5% in [1]; 20.4% in assay [2]; 58.2% in assay [3]; 49.4% in assay [4]; 78.8% in assay [5]; 80.1% in assay [6]. Besides, the growth is 42.5% in assay [7]; 68.8% in assay [8]; 44.5% in assay [9]; 37.7% in [10]; 59.7% in [11]; 69.3% in assay [12]. Moreover, the growth in [13] is 57.3%; in assay [14], 58.7%; in assay [15] it was 64.2%; in [16], 14%; in assay [17], -12.7% (active); in [18] it was 24.6%. The growth in assay [19] is 39.5%; in [20], 58.8%.

Consider `COc1ccc(/C=C(\C#N)n2nnc3cc(Cl)ccc32)cc1`, for which the growth in assay [1] is -14.9% (active); in [2], 8.41% (active); in assay [3], 34.6%; in [4], -56.3% (active); in assay [5] it was -55.2% (active); in assay [6], 27.6%. For the same molecule, the growth was -20.9% (active) in [7]; -60.5% (active) in [8]; 53% in assay [9]; -19.1% (active) in assay [10]; 0.0447% (active) in assay [11]; 2.07% (active) in assay [12]. For the same molecule, the growth was -47.6% (active) in assay [13]; 9.63% (active) in assay [14]; 5.37% (active) in assay [15]; 18.8% in assay [16]; -17.5% (active) in assay [17]; 9.49% (active) in assay [18]. The growth in [19] is -45.7% (active); in [20], 31.3%.

For `C=C1C(=O)O[C@H]2[C@H]1CC/C(Cn1cc(-c3ccccc3)nn1)=C\CC[C@@]1(C)O[C@@H]21`, the growth in assay [1] is -61.8% (active); in assay [2], -3.88% (active); in assay [3], -46.2% (active); in assay [4] it was -13% (active); in assay [5], -74.1% (active); in assay [6], 61.2%. In addition, the growth in assay [7] is 75%; in assay [8], -34.2% (active); in [9], -46.5% (active); in [10], -59% (active); in assay [11] it was -70.4% (active); in assay [12], -58.3% (active). For the same molecule, the growth was 64.2% in [13]; 68.1% in assay [14]; 50.2% in assay [15]; 37.3% in assay [16]; 21% in assay [17]; -45.2% (active) in assay [18]. Besides, the growth is -84.7% (active) in [19] and -26.9% (active) in assay [20].

As for `COc1ccc(Nc2ncc(Br)c(NCCCNC(=O)c3cccs3)n2)cc1`, the growth was 35.6% in assay [1]; 28% in assay [2]; 55.4% in assay [3]; 31.2% in [4]; -26.7% (active) in assay [5]; 13.2% in assay [6]. Also, the growth was 52.4% in [7]; 14.8% in assay [8]; 105% in [9]; 50.2% in assay [10]; 34.5% in [11]; 51.6% in [12]. The growth in assay [13] is 48.9%; in [14] it was 56.8%; in [15], 52.7%; in assay [16], 42.1%; in [17], 69.5%; in [18], 45.7%. Further, the figures for the growth in [19] and in assay [20] were 14.6% and 68.4%, respectively.
